# Measurements as given in the supplement of paper PMC6135742.
# Several values for one entry are separate records, joined by “and”; a condition that tells them apart may be missing. Equal values may be shown once. Where a name gives a salt, the structure may show the parent alone. ± gives the standard deviation of the averaged measurements. In all, about 2,600 compounds were measured (“MBP+ mature oligodendrocyte number relative to DMSO vehicle control”: median about -0.34, highest 2% from about 13 on). The entries come from a sample that favours the highest values as a whole.
# Tested on: jimpy (Plp1 jimpy) mouse iPSC-derived oligodendrocyte progenitor cells
# Experiment: MBP+ mature oligodendrocyte number relative to DMSO vehicle control (SDs above negative control mean); higher = more surviving jimpy oligodendrocytes (rescue)
# Conditions: 10 µM; 3 days
# Protocol: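 Primary phenotypic screen of >3,000 bioactive compounds (Selleck L1700 and Sigma LO1280 libraries) at a single dose of 10 µM. Compounds were added to jimpy (Plp1 mutant) mouse iPSC-derived OPCs at the start of thyroid hormone-induced oligodendrocyte differentiation, one well per compound in 384-well plates. After 3 days cells were stained for MBP, Sox10 and DAPI and imaged with an Operetta system. MBP+ oligodendrocyte number and total cell number were expressed as the number of SDs above the mean of the DMSO negative control on the same plate (n=16 control wells per plate). Hits were defined as >=4 SD for oligodendrocytes and >=2 SD for total cells.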
row,SMILES,MBP+ mature oligodendrocyte number
1,O=C1Cc2cc(CCN3CCN(c4nsc5ccccc45)CC3)c(Cl)cc2N1 [Ziprasidone HCl],21.9
2,O=C1CCc2ccc(OCCCCN3CCN(c4cccc(Cl)c4Cl)CC3)cc2N1 [Aripiprazole],5.11
3,O=C1Cc2cc(CCN3CCN(c4nsc5ccccc45)CC3)c(Cl)cc2N1 [Ziprasidone hydrochloride monohydrate],11.7
4,COc1ccc(-c2oc3c(CC=C(C)C)c(O)cc(O)c3c(=O)c2O)cc1 [Icaritin],-3.18
5,COc1cc(N2CCC(N3CCN(C)CC3)CC2)ccc1Nc1ncc(Cl)c(Nc2ccccc2S(=O)(=O)C(C)C)n1,< -6.7
6,Cn1cnc2c(NCc3ccccc3)nc(NCCO)nc21 [Olomoucine],1.83
7,CC(C)NCC(O)c1ccc(O)c(O)c1 (racemic) [(±)-Isoproterenol hydrochloride],0.225
8,Nc1cc2c(ncn2CCOCP(=O)(O)O)c(=O)[nH]1 [PMEG hydrate],-1.5
9,O.O=[Si]=O.O=[Si]=O.O=[Si]=O.O=[Si]=O.[O]=[Mg].[O]=[Mg].[O]=[Mg],-1.01
10,NC(N)=N/N=C/c1ccccc1Cl [Sephin-1],1.29
11,CCC(C)(C)c1ccc(CC(C)CN2C[C@@H](C)O[C@@H](C)C2)cc1 (stereo partly specified) [Amorolfine HCl],28.8
12,Fc1ccc2[nH]c(CN3CCN(c4ccccn4)CC3)cc2c1,-1.89
13,O=C(O)CCCCC1CCSS1 (racemic) [(±)-alpha-Lipoic Acid],-1.6
14,CN(CCCOc1ccc(Cc2ccccc2)cc1)CCC(=O)O,0.896
15,O=C(O)Cc1cccc(OCCCN(Cc2cccc(C(F)(F)F)c2Cl)CC(c2ccccc2)c2ccccc2)c1,24.5
16,CC1(C)CCC2=C(O1)c1ccccc1C(=O)C2=O [Beta-Lapachone],-6.18
17,CC1(C)CCC2=C(O1)c1ccccc1C(=O)C2=O [beta-Lapachone],< -3.97
18,CCOC(=O)C(C)(C)Oc1ccc(Cl)cc1 [Clofibrate],0.667
19,CC(C)(C)C(=O)C(Oc1ccc(Cl)cc1)n1ccnc1 (stereo unspecified) [Climbazole],38.6
20,CC(C)(Oc1ccc(Cl)cc1)C(=O)O [Clofibric Acid],2.94
21,C[C@H](CCC(=O)NCCS(=O)(=O)O)[C@H]1CC[C@H]2[C@@H]3[C@H](O)C[C@@H]4C[C@H](O)CC[C@]4(C)[C@H]3C[C@H](O)[C@]12C [Sodium Taurocholate hydrate],-0.433
22,Cc1cc(C)c(CNC(=O)c2cc(-c3ccc(CN4CCOCC4)cc3)cc3c2cnn3C2CCCC2)c(=O)[nH]1,30.2
23,CCN(c1cc(-c2ccc(CN3CCOCC3)cc2)cc(C(=O)NCc2c(C)cc(C)[nH]c2=O)c1C)C1CCOCC1,8.01
24,CCCc1cc(C)[nH]c(=O)c1CNC(=O)c1cc(-c2ccc(N3CCN(C(C)C)CC3)nc2)cc2c1cnn2C(C)C,< -6.35
25,CCc1cc2c(cc1N1CCC(N3CCOCC3)CC1)C(C)(C)c1[nH]c3cc(C#N)ccc3c1C2=O,-2.2
26,NC(=O)[C@@H](CCC(F)(F)F)N(Cc1ccc(-c2ncon2)cc1F)S(=O)(=O)c1ccc(Cl)cc1,4.21

row,SMILES,MBP+ mature oligodendrocyte number
1,CCn1c(=O)c2c(nc(/C=C/c3ccc(OC)c(OC)c3)n2C)n(CC)c1=O [Istradefylline],-4.18
2,Cn1cc(C2=C(c3ccc(Cl)cc3Cl)C(=O)NC2=O)c2ccccc21,22.4 and 12.6
3,Cn1cc(/C=C2\C(=O)Nc3cccnc32)c2ccccc21,-3.63
4,Cn1cc(C2=C(c3cn(CCCSC(=N)N)c4ccccc34)C(=O)NC2=O)c2ccccc21 [Ro 31-8220 Mesylate],-5.25
5,Cc1[nH]c2ccccc2c1CCNCc1ccc(/C=C/C(=O)NO)cc1 [Panobinostat (LBH589)],< -6.7
6,CN(CC[C@@H](Oc1ccc(C(F)(F)F)cc1)c1ccccc1)CC(=O)[O-].[Li+],0.588
7,Clc1ccc(C(Cn2ccnc2)OCc2c(Cl)cccc2Cl)c(Cl)c1 (stereo unspecified) [Isoconazole nitrate],22.9
8,Clc1ccc(COC(Cn2ccnc2)c2ccc(Cl)cc2Cl)c(Cl)c1 (stereo unspecified) [Miconazole],-1.9
9,Clc1ccc(COC(Cn2ccnc2)c2ccc(Cl)cc2Cl)c(Cl)c1 (stereo unspecified) [Miconazole Nitrate],-3.62
10,Clc1ccc(COC(Cn2ccnc2)c2ccc(Cl)cc2Cl)cc1 (stereo unspecified) [Econazole nitrate],5.37
11,COc1ccc(C2(CNC(=O)c3ccc(NC(=O)c4ccco4)cc3)CCOCC2)cc1,-2.6
12,CC(Cc1ccc(O)c(O)c1)(NN)C(=O)O (stereo not drawn) [S-(-)-Carbidopa],-1.01
13,Cc1nccn1CC1CCc2c(c3ccccc3n2C)C1=O (stereo unspecified) [Ondansetron HCl],12.8
14,Nc1cc(Cl)c(NC2=NCCN2)c(Cl)c1 [p-Aminoclonidine hydrochloride],-0.786
15,CNC(=O)CN(CCN(CCN(CC(=O)[O-])CC(=O)NC)CC(=O)[O-])CC(=O)[O-].[Gd+3] [Gadodiamide],< -5.15
16,C#C[C@]1(O)CC[C@H]2[C@@H]3CCc4cc(O)ccc4[C@H]3CC[C@@]21C [Ethinyl Estradiol],0.433
17,C#C[C@]1(O)CC[C@H]2[C@@H]3CCc4cc(OC)ccc4[C@H]3CC[C@@]21C [Mestranol],12.8
18,C#C[C@]1(O)CC[C@H]2[C@@H]3CCC4=CC(=O)CC[C@@H]4[C@H]3CC[C@@]21C [Norethindrone],6.57
19,O=C(Nc1ccc2c(c1)CCN(Cc1ncn[nH]1)C2)c1ccccc1-c1ccc(C(F)(F)F)cc1,2
20,c1ccc2c(c1)CCC[C@H]2Nc1nc2ccccc2[nH]1 [NS8593 hydrochloride],-0.125
21,NC(=O)NO [Hydroxyurea],0.603 ± 0.14
22,CO[C@H]1C[C@@H]2CC[C@@H](C)[C@@](O)(O2)C(=O)C(=O)N2CCCC[C@H]2C(=O)O[C@H]([C@H](C)C[C@@H]2CC[C@@H](O)[C@H](OC)C2)CC(=O)[C@H](C)/C=C(\C)[C@@H](O)[C@@H](OC)C(=O)[C@H](C)C[C@H](C)/C=C/C=C/C=C/1C [Rapamycin (Sirolimus)],-5.74
23,Cc1ccc(F)c(NC(=O)Nc2ccc(-c3cccc4[nH]nc(N)c34)cc2)c1 [Linifanib (ABT-869)],-5.74
24,COc1ccc(Cl)cc1NC(=O)Nc1cc(C)nc2ccccc12,-4.52
25,Cc1cc(NC(=O)Nc2ccc(N(C)C)cc2)c2cc(F)cc(F)c2n1,29.4
